Most compounds without a hit are left out; they make up all but 27% or so of the library.
sEH inhibitor – soluble epoxide hydrolase (human) inhibition | recombinant human sEH enzymatic activity assay | 91,000 tested, 0.34% active | P34913 | inhibition, % at 2 µM; in the data active = inhibition above about 80%
CYP2C19 inh – blocks human cytochrome P450 2C19; P33261; CYP2C19 Supersomes, luciferin-H EGE luminescence, 30 min; inhibition, % at 5 µM; 96,000 tested, 21% active; AID 778;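 active = CYP2C19 inhibition above a set limit at 5 µM in the primary screen, cut at about 50% in these data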;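 also: plate controls were negative control wells for no effect and 2.5 mM tranylcypromine positive control for full effect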
Target sequence (P33261 whole entry, looked up): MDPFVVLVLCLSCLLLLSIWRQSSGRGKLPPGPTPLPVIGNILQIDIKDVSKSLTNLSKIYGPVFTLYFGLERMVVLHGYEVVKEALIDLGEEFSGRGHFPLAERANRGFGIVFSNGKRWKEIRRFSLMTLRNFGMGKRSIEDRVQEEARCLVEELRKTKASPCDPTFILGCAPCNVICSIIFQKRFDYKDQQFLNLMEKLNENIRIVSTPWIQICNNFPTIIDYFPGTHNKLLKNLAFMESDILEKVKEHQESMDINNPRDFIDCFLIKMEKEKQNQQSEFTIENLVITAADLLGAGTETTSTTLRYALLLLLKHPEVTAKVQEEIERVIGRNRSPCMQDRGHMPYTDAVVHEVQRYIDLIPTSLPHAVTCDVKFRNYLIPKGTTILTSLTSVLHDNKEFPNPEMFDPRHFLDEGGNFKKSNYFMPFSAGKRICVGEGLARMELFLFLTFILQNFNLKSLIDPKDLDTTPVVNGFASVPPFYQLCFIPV
CYP2C19 activ – activators of human cytochrome P450 2C19; P33261; recombinant CYP2C19, luciferin-H EGE luminescence; stronger effect = higher value; 0 = fully inhibited enzyme, 1 = untreated enzyme; activation factor at 5 µM; 96,000 tested, under 10 active; AID 1025;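 active = activation factor of at least 2 at 5 µM in the primary screen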;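 also: 0 = wells with 2.5 mM tranylcypromine and 1 = vehicle-only wells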
CYP2C9 activ – increases human cytochrome P450 2C9 activity; P11712; recombinant CYP2C9, luciferin-H conversion, luminescence; stronger effect = higher value; factor 1 = untreated enzyme, 0 = blocked; activation factor at 5 µM; 96,000 tested, 1.4% active; AID 1024;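 active = activation factor of 2 or more for CYP2C9 at a 5 µM dose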;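 also: 0 = sulfaphenazole-blocked wells and 1 = vehicle-only wells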
CYP2C9 inhib – human CYP2C9 inhibition. 96,000 tested, 20% active. CYP2C9 Supersomes, luciferin-H conversion, luminescence. AID 777. inhibition, % at 5 µM;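 active = blocking of liver enzyme CYP2C9 beyond about 50% at 5 µM, limit read from the data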
sEH activator – soluble epoxide hydrolase (human) activation; purified human sEH enzymatic activity, activator screen; activation, % at 2 µM; AID 717; P34913; 91,000 tested, 0.04% active; in the data active = activation above about 37%
Starred values were filed as active, the others as inactive; / = no result given.

SMILES	sEH inhibitor	CYP2C19 inh	CYP2C19 activ	CYP2C9 activ	CYP2C9 inhib	sEH activator
CCn1nc(C)cc1Nc1ccccc1	3	1	1	0.8	16	-3
C/C(=N\NS(=O)(=O)c1ccc(Cl)cc1)c1ccc(O)cc1	-17	83*	0.2	0.2	78*	15
Cc1ccc2c(c1)N(C(C)C(=O)NCCc1ccccc1)C(=O)CO2 (stereo not given)	10	97*	0	0.7	34	-11
Cc1ccc(-n2nc3c(N4CCN(c5ccccc5)CC4)nnc(C)c3c2C)cc1	6	/	/	/	/	-3
CCC1Oc2ccc(C)cc2N(CC(=O)N(Cc2cccnc2)Cc2cccc(F)c2)C1=O (stereo not given)	7	/	/	/	/	-4
COc1ccccc1NC(=O)c1cccc(NC(=O)c2ccco2)c1	13	2	1	2.8*	-176	-10
CCCC(c1nnnn1C1CCCCC1)N1CCN(c2ncccn2)CC1 (stereo not given)	/	36	0.6	0.2	81*	/
O=C(/C=C/Nc1cccc([N+](=O)[O-])c1)c1cccs1	5	30	0.7	0.3	71*	-5
Cc1ccc(C)c(NS(=O)(=O)c2c(C)nn(C)c2C)c1	8	19	0.8	1	-1	-6
CCN(CC)S(=O)(=O)c1ccc(NS(=O)(=O)c2cccc(C)c2)cc1	3	40	0.6	0.1	91*	-4
CC1(C)NC(=O)N(CCOc2cccc(Cl)c2Cl)C1=O	11	87*	0.1	0.7	32	-8
c1cncc(-c2nnc(C3CCCCC3)o2)c1	-3	13	0.9	0.9	8	3
COCCn1c(-c2ccc(OC)cc2)nc2oc3cc(OC)ccc3c(=O)c2c1=O	1	-5	1.1	1	-3	2
CCn1c(SCc2ccc(C(=O)Nc3nccs3)cc2)nnc1-c1ccc(NC(C)=O)cc1	-4	42	0.6	0.2	85*	4
C/C(Cn1nc([N+](=O)[O-])cc1C)=N\NC(=O)c1ccc(C(C)(C)C)cc1	0	21	0.8	0.6	38	1
c1ccc(CN2CCN(c3nc4ccccc4c4ccccc34)CC2)cc1	-6	28	0.7	0.1	92*	3
COc1ccc(NC(=O)NC2(C(=O)N3CCCCCC3)CCCCC2)cc1	/	29	0.7	0.4	60*	/
O=C(OCc1c(Cl)cccc1Cl)c1cccnc1Cl	-2	52*	0.5	1.8	-78	3
CN(C)C(=O)c1cc(F)ccc1Sc1cc(Cl)ccc1Cl	-14	98*	0	0.5	50	17
CCNC(=O)NC(=O)C(C)Sc1nc2ccccc2n1CC(C)C (stereo not given)	-8	19	0.8	1.3	-30	10
CCSc1cc(C2C(C#N)=C(N)OC(C)=C2C(=O)OC)c(C)o1 (stereo not given)	1	90*	0.1	0.2	81*	-1
Cc1ccc(C(=O)CCNc2ccccc2)o1	-5	35	0.7	1	-1	4
CCCCCCNC(=O)Cc1nc2nc(C)cc(C)n2n1	14	-12	1.1	1.2	-15	-16
Cc1cc(C)cc(NC(=O)C2CCCN(S(=O)(=O)c3cnc[nH]3)C2)c1 (stereo not given)	16	81*	0.2	0.1	93*	-16
O=C(CN1C(=O)CSc2ccccc21)Nc1ccc2c(c1)OCCO2	16	30	0.7	2.2*	-118	-14
SMILES	sEH inhibitor	CYP2C19 inh	CYP2C19 activ	CYP2C9 activ	CYP2C9 inhib	sEH activator
COc1ccc(C2c3c(ccc4ccccc34)Oc3ncn4nc(CO/N=C/c5ccccc5)nc4c32)cc1 (stereo not given)	2	0	1	0.4	56*	-2
Cc1cccc(-n2c(SCC(=O)Nc3ccc4c(c3)OCO4)nnc2-c2ccoc2C)c1	0	1	1	0.9	8	1
Cc1cc(NS(=O)(=O)c2ccccc2)c(C)c(Cl)c1O	/	99*	0	2.8*	-182	/
CCC(=O)Oc1c(S(=O)(=O)c2ccc(C)cc2)c(C)nn1C(C)(C)C	10	69*	0.3	0.5	52*	-11
Cc1nnc(NC(=O)c2ccc3c(c2)C(=O)N(CCC(C)C)C3=O)s1	6	3	1	0.9	9	-6
O=C(CSc1nc2nc[nH]c2c(=O)[nH]1)NC1CCCCC1	-17	-16	1.2	1.1	-12	15
Cc1cc(COc2ccccc2O)on1	4	3	1	1.1	-9	-4
O=C(Cc1cccc2ccccc12)Nc1ccccc1C(=O)O	3	-10	1.1	0.1	87*	-4
CCc1nc(NCCCn2ccnc2)c2oc3ccccc3c2n1	6	91*	0.1	0	98*	-8
O=C(c1ccco1)N1CCN(C(=O)c2cnn3c2NC(c2cccs2)CC3C(F)(F)F)CC1 (stereo not given)	1	-6	1.1	0.9	12	-6
O=C(Nc1ccccc1Cl)c1cccc(NS(=O)(=O)c2ccccc2)c1	4	89*	0.1	0.2	75*	-2
O=CN1CCN(C(C(=O)NC2CCCC2)c2ccc(Cl)cc2)CC1 (stereo not given)	-7	25	0.8	1	-4	5
O=C(NNC(=O)c1cc(-c2ccccc2)nc2ccccc12)Nc1cccc(Cl)c1	15	24	0.8	0.3	75*	-14
CC(=O)c1c(C(C)=O)c(C)n(Cc2ccc3c(c2)OCO3)c1C	-6	75*	0.2	0.5	55*	5
Cc1snc(SCC(=O)c2ccc(Cl)cc2)c1C#N	4	42	0.6	0.7	28	-2
OC1CCN(Cc2cccc(Oc3ccccc3)c2)CC1	/	11	0.9	1	2	/
COc1cc(-c2nc(-c3ccc4c(c3)-c3ccccc3S4(=O)=O)c(-c3ccccc3)[nH]2)cc(OC)c1O	0	79*	0.2	0.2	78*	1
CCCOc1ccc(/C(O)=C2\C(=O)C(=O)N(CCCN(C)C)C23C(=O)N(C)c2ccccc23)cc1 (stereo not given)	/	-4	1	1.2	-20	/
CC1CCCN(S(=O)(=O)c2ccc(S(=O)(=O)N3CCCN(Cc4ccccc4)C3)cc2)C1 (stereo not given)	/	95*	0	0.2	85*	/
O=C(COC(=O)c1ccc(S(=O)(=O)NCc2ccco2)cc1)Nc1ccc(OC(F)F)cc1	76	29	0.7	0.4	61*	-75
Cc1ccc(C(=O)OCC(=O)Nc2sc3c(c2C#N)CCCC3)cc1NC(=O)c1ccco1	7	34	0.7	0.1	91*	-6
CCN(Cc1ccccc1)C(=O)COC(=O)c1n[nH]c2ccccc12	5	45	0.5	1	4	-6
CCCCCc1ccc(CC(=O)Nn2c(C)nc3ccccc3c2=O)cc1	-17	60*	0.4	0.1	95*	17
Cc1cc2oc(=O)cc(Cn3ccnc3)c2cc1C	12	100*	0	0.4	57*	-13
O=S(=O)(c1ccc(Cl)cc1)N1CCCC1c1nc(-c2ccc(Cl)cc2)no1 (stereo not given)	-7	/	/	/	/	10

Screening data deposited in PubChem by several laboratories.
